# Measurements: PubChem BioAssay (NCI)
# The panel holds about 79,000 compounds, 15% with a hit somewhere; the sample as a whole holds those more often. A number with no mark means an inactive call. Calls of active or inactive are those of the source. No stated cut-off is given here; in the data, active means growth inhibition above about 70%; inactive means the rest.
# Columns and labels:
# [1] = NCI Yeast Anticancer Drug Screen. Data for the rad50 strain (AID 155);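 further: 0% = growth of vehicle-only cultures of the same strain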; conditions: S. cerevisiae rad50 strain growth inhibition, active compounds read high
# Summary of the method: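 Cells are treated with compound, grown, and their growth is then scored against vehicle-only cultures of the same repair-deficient yeast strain.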
# [2] = NCI Yeast Anticancer Drug Screen. Data for the mec2-1 strain (AID 157); conditions: S. cerevisiae mec2-1 strain, active compounds read high
# Summary of the method: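 Each compound was tested on mec2-1 yeast, a strain altered in DNA damage repair or cell cycle control. Growth inhibition is reported relative to vehicle.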
# [3] = NCI Yeast Anticancer Drug Screen. Data for the sgs1 mgt1 strain (AID 161);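 further: 0% = growth of cultures given vehicle only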; conditions: S. cerevisiae sgs1 mgt1 strain, active compounds read high
# Summary of the method: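 Genetically altered yeast, compound exposure, growth inhibition relative to vehicle.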
# [4] = NCI Yeast Anticancer Drug Screen. Data for the cln2 rad14 strain (AID 165);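 further: 0% = growth equal to vehicle treated cultures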; conditions: S. cerevisiae cln2 rad14 strain, active compounds read high
# Summary of the method: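 Test compounds were added to cln2 rad14 yeast cultures; inhibition of growth was then determined by comparison with vehicle treatment.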
# [5] = NCI Yeast Anticancer Drug Screen. Data for the bub3 strain (AID 167); conditions: S. cerevisiae bub3 mutant strain, active compounds read high
# Summary of the method: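 Part of a panel of yeast mutants defective in DNA damage repair or cell cycle regulation. Each strain is grown with compound, and inhibition is calculated relative to solvent-treated cultures.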
# [6] = NCI Yeast Anticancer Drug Screen. Data for the mlh1 rad18 strain (AID 175); conditions: S. cerevisiae mlh1 rad18 strain growth inhibition, active compounds read high
# Summary of the method: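 Inhibition values reflect reduced growth of mutant yeast versus vehicle-treated controls following compound exposure; the mutations affect DNA damage repair.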
# [7] = at 5.0 µM (retest, dose inferred, filed as 0.5)
# [8] = at 50.0 µM (retest, dose inferred, filed as 5.0)
SMILES,"growth inhibition [1, 7]","growth inhibition [1, 8]",growth inhibition ([1]; at 50.0 µM),"growth inhibition [2, 7]","growth inhibition [2, 8]",growth inhibition ([2]; at 50.0 µM),"growth inhibition [3, 7]","growth inhibition [3, 8]",growth inhibition ([3]; at 50.0 µM),"growth inhibition [4, 7]","growth inhibition [4, 8]",growth inhibition ([4]; at 50.0 µM),"growth inhibition [5, 7]","growth inhibition [5, 8]",growth inhibition ([5]; at 50.0 µM),"growth inhibition [6, 7]","growth inhibition [6, 8]",growth inhibition ([6]; at 50.0 µM)
CCN(CC)CCOc1ccc(C=C2c3ccccc3-c3ccccc32)cc1,98% (active),99% (active),99.2% (active),99% (active),99% (active),99.2% (active),99% (active),99% (active),99.3% (active),99% (active),99% (active),99.1% (active),99% (active),99% (active),99.2% (active),98% (active),99% (active),98.9% (active)
CC12OC(=O)C(C(N)=O)=C1C=C(c1ccccc1)CC2c1ccccc1 (stereo unspecified),-1%,23%,65%,12%,53%,43.9%,-5%,67%,86.8% (active),-3%,21%,82.5% (active),-4%,60%,87.5% (active),11%,83% (active),86.1% (active)
CCC[CH2][Sn]([CH2]CCC)([O]C(=O)c1cc(OC)c(OC)c(OC)c1)[O]C(=O)c1cc(OC)c(OC)c(OC)c1,96% (active),96% (active),71.9% (active),96% (active),96% (active),84.7% (active),94% (active),94% (active),74.8% (active),95% (active),95% (active),80% (active),97% (active),97% (active),74.8% (active),96% (active),96% (active),78.5% (active)
CC(C)/C=C1\CCC(CN2CCOCC2)C1=O (stereo unspecified),24%,36%,72.1% (active),18%,26%,28.4%,22%,44%,48.7%,23%,20%,30.9%,17%,62%,30.6%,-5%,71% (active),67.2%
Clc1ccc2nc(Cl)c(Cl)nc2c1,-143%,42%,81.3% (active),-43%,27%,45.3%,-56%,76% (active),88.9% (active),-54%,51%,59.5%,-71%,44%,65.2%,-137%,62%,69.6%
CCN(CC)c1ccc(N=Nc2ccc(Br)cn2)c(O)c1,-1%,51%,96.8% (active),-4%,84% (active),95.5% (active),-3%,79% (active),97.1% (active),-2%,46%,94.7% (active),1%,71% (active),97.2% (active),-1%,77% (active),97.2% (active)
Cc1cc([N+](=O)[O-])cc(C)[n+]1[O-],13%,67%,82.5% (active),0%,12%,50.1%,17%,80% (active),91.2% (active),3%,53%,44.8%,0%,-14%,6.55%,20%,60%,84.2% (active)
Fc1ccc(CSC(=S)Nc2ccc(Br)cc2)cc1,9%,99% (active),91.2% (active),8%,99% (active),90% (active),11%,99% (active),94.8% (active),-9%,99% (active),56.2%,-6%,99% (active),71.1% (active),21%,99% (active),95.5% (active)
CCOC(=O)Cc1csc2[n+]1C(=O)/C(=C\c1cccc(Cl)c1Cl)S2,11%,20%,69.4%,0%,28%,60%,1%,52%,83.4% (active),-11%,32%,31.8%,-32%,52%,75.8% (active),14%,29%,72.5% (active)
CCN(CC)P(=S)(c1ccccc1CCP(=S)(c1ccccc1)c1ccccc1)N(CC)CC,-6%,34%,91.2% (active),-3%,21%,98.6% (active),-6%,62%,97.6% (active),-1%,11%,96.8% (active),-2%,41%,59.6%,-4%,32%,97.1% (active)
Cc1c(O)/c(=C\O)c2nc3c(=O)ccc(C(=O)NCCN(C)C)c3[nH]c2c1=O,29%,97% (active),57.5%,14%,70% (active),98.2% (active),33%,97% (active),56%,-10%,94% (active),98.2% (active),19%,96% (active),98.3% (active),34%,96% (active),45.1%
O=C(/C=C\c1cccc2ccccc12)c1ccccn1,7%,97% (active),98.2% (active),4%,97% (active),93.5% (active),12%,99% (active),98.8% (active),0%,97% (active),87.2% (active),20%,99% (active),97% (active),9%,99% (active),99% (active)
